Data taken from PubChem BioAssay (NCATS).
Records with an inconclusive call do not appear. A call without a number means that no potency is given here. The source made the active and inactive calls. Calls come from the whole dose curve; as a rule, active = well fitted curve in the direction sought with a large enough effect; inconclusive = small, poorly fitted or top-dose-only effect, or another doubt; inactive = no such curve, though single readings can be large; an effect the other way counts as inactive or inconclusive.

Experiments:
[1] = target: Aldehyde dehydrogenase, mitochondrial (Homo sapiens) (UniProt P05091); assay: qHTS for Inhibitors of the Aldehyde Dehydrogenase Family (ALDH2) Primary screen (AID 2061308); note: nearly all actives have a fitted effect of over 55% in size
[2] = target: Retinaldehyde dehydrogenase 3 (Homo sapiens) (UniProt P47895); assay: qHTS for Inhibitors of the Aldehyde Dehydrogenase Family (ALDH1A3) Primary screen (AID 2061315)

Row | Structure (SMILES) | Potency [1] | Potency [2]
1 | O=S(=O)(Nc1ccc(C2CCNCC2)cc1)c1ccc(NCc2cccc(Cl)c2O)cc1 | inactive | inactive
2 | COc1ccc(OC)c(Nc2nn3c(=O)c4ccccc4nc3s2)c1 | inactive | inactive
3 | O=C(O)c1ccc(-c2noc(-c3ccccc3C(F)(F)F)n2)cc1 | inactive | inactive
4 | O=C(/C=C/c1cccs1)Nc1cccc([S+](=O)([O-])Nc2ccccc2F)c1 | inactive | inactive
5 | COc1ccc(C(=O)Nc2ccc(-c3nc4ccccc4[nH]3)cc2)cc1F | inactive | inactive
6 | Cc1ccc([S+](=O)([O-])n2cc(Cc3ccc(-c4ccccc4)cc3)c3ccccc32)cc1 | inactive | inactive
7 | NC(=O)C1CCN(c2nc(-c3cccc(F)c3)cs2)CC1 | inactive | inactive
8 | CC(=O)Nc1ccc(S(=O)(=O)N2CCN(c3ccc(C(C)=O)cc3)CC2)cc1 | inactive | inactive
9 | CNc1oc(-c2cccc3ncccc23)nc1C#N | inactive | inactive
10 | COc1ccc2nc(-c3ccc(Cl)cc3)sc2c1 | inactive | inactive
11 | Cn1c2cc(C=O)sc2c2cnn(Cc3ccccc3F)c(=O)c21 | inactive | inactive
12 | COCCNc1nc(C)nc2c1nc(-c1ccccc1)n2CCN1CCCC1 | inactive | inactive
13 | CCN1CCN(C(=S)c2ccc(O)cc2)CC1 | inactive | inactive
14 | Cc1ccc(NS(=O)(=O)c2cc3c(cc2Cl)NC(=O)CO3)cc1C | inactive | inactive
15 | O=C(Cn1nc(-c2ccc3c(c2)OCO3)ccc1=O)NCCc1ccccc1 | inactive | inactive
16 | CCOC(=O)c1ccc(NC(=O)CN2CCCCC2)cc1 | inactive | inactive
17 | COc1ccc(C(=O)Nc2nc(-c3ccccc3)cs2)c(NS(=O)(=O)c2ccc(C)cc2)c1 | inactive | inactive
18 | O=[S+]([O-])(c1ccc2c(c1)OCCO2)N1CCN([S+](=O)([O-])c2c(F)cc(O)cc2F)CC1 | inactive | inactive
19 | Cc1ccc(S(=O)(=O)Nc2cccc(C(=O)Nc3nc(-c4ccc(Cl)cc4)cs3)c2)cc1 | inactive | inactive
20 | Brc1cnc2nc(SCc3cccnc3)[nH]c2c1 | inactive | inactive
21 | NC(=O)C1CCN(c2nc(-c3cccc4ccccc34)cs2)CC1 | inactive | inactive
22 | O=C(Nc1nc(-c2ccccc2)cs1)c1ccncc1NS(=O)(=O)c1ccc(-c2ccccc2)cc1 | inactive | inactive

Row | Structure (SMILES) | Potency [1] | Potency [2]
23 | Cc1cccc(NC(=O)c2cnn3c(C)cc(C)nc23)c1 | inactive | inactive
24 | O=[S+]([O-])(Nc1ccc(-c2nc3ccccc3[nH]2)cc1)c1ccc2c(c1)CCO2 | inactive | inactive
25 | O=C(Nc1ccc(-c2ccccc2)cc1)Nc1nnc(-c2ccncc2)s1 | inactive | inactive
26 | CCC(C)(CCN1CCOCC1)N(Cc1cc2ccccc2n(C)c1=O)C(=O)C1CCCCC1 (stereo not given) | inactive | inactive
27 | Cc1cc2c(s1)c1cnn(Cc3cccc(Cl)c3)c(=O)c1n2C | inactive | inactive
28 | Cc1ccc(CNc2nc(-c3ccccc3C(F)(F)F)nc3ccccc23)s1 | inactive | inactive
29 | Cc1nc(N2CCOCC2)c2nc(-c3ccccc3)n(CCN3CCCCC3)c2n1 | inactive | inactive
30 | CCc1ccc2oc(NC3=NC(c4[nH]ncc4Cl)C4=C(CCCC4=O)N3)nc2c1 (stereo not given) | inactive | inactive
31 | c1ccc(-c2cnc(Nc3ccc(OCCN4CCCC4)cc3)s2)cc1 | inactive | inactive
32 | COc1cccc(C2c3c(ncn(-c4cccc(C)c4)c3=N)Oc3ccc4ccccc4c32)c1 (stereo not given) | inactive | inactive
33 | Cc1cc(C)n2ncc(C(=O)Nc3ccc4c(c3)CCC4)c2n1 | inactive | inactive
34 | Cc1ccc(NS(=O)(=O)c2cc3c(cc2Br)NC(=O)CO3)cc1C | inactive | inactive
35 | CC(C)(C)OC(=O)NCc1nnc(-c2cc3ccccc3[nH]2)s1 | inactive | inactive
36 | O=C(c1ccccc1O)N(Cc1ccccc1)Cc1cccs1 | inactive | inactive
37 | O=C(CNC(=O)c1ccc2n[nH]nc2c1)OC(C(=O)Nc1cc(C(F)(F)F)ccc1Cl)c1ccccc1 (stereo not given) | inactive | inactive
38 | O=C(Nc1ccc(-c2nc3ccccc3[nH]2)cc1)c1ccc2c(c1)OCCO2 | inactive | inactive
39 | CC(=O)Nc1sc2c(c1-c1nc3ccccc3s1)CCN(C(=O)OC(C)(C)C)C2 | inactive | inactive
40 | O=C(NCCc1nc2ccccc2n1CCOc1ccc(F)cc1)C1CCCCC1 | inactive | inactive
41 | Cc1ccc(OCCn2c(CCNC(=O)Cc3cccc4ccccc34)nc3ccccc32)cc1 | inactive | inactive
42 | Cc1cn(-c2cc(F)cc(NC(=O)c3ccc(C)c(Nc4nccc(-c5cccnc5)n4)c3)c2)cn1 | inactive | inactive
43 | Cn1ccc2cc(S(=O)(=O)N3CCN(S(=O)(=O)c4c(F)cccc4F)CC3)ccc21 | inactive | inactive
44 | COc1ccc2nc(-c3cccc(OCc4ccccc4)c3)sc2c1 | inactive | inactive

Row | Structure (SMILES) | Potency [1] | Potency [2]
45 | C=CCNc1oc(-c2cccc(Br)c2)nc1C#N | inactive | inactive
46 | Cc1ccc(-c2cc(C(=O)Nc3ccc(S(C)(=O)=O)cc3)c3ccccc3n2)cc1C | inactive | inactive
47 | CCN1CCN(Cc2ccc(C(=O)Nc3ccc(C)c(Oc4ccc5c(c4)CC(=O)N5)c3)cc2C(F)(F)F)CC1 | inactive | inactive
48 | O=S(=O)(c1ccc2c(c1)OCCO2)N1CCN(S(=O)(=O)c2cccs2)CC1 | inactive | inactive
49 | N[C@@H](Cc1ccc(OS(=O)(=O)c2ccccn2)cc1)C(=O)N1CCN(c2ccccc2)CC1 | inactive | inactive
50 | O=C(CSc1nnc(-c2cccc([S+](=O)([O-])N3CCCC3)c2)n1-c1ccccc1)Nc1cccc(F)c1 | inactive | inactive
51 | CCCC1CCC(C(=O)Nc2ccc(S(=O)(=O)Nc3nccs3)cc2)CC1 (stereo not given) | inactive | inactive
52 | O=C1c2ccccc2C(=O)N1c1cccc2cnccc12 | inactive | inactive
53 | Cc1ccc(NS(=O)(=O)c2ccc3c(c2)CCC(=O)N3)cc1Cl | inactive | inactive
54 | CCOc1ccc(CCNC(=O)c2cc3sccc3n2Cc2ccccc2)c(F)c1OCC | inactive | inactive
55 | O=C(Cn1nc(-c2ccccc2)ccc1=O)NCCc1ccccc1 | inactive | inactive
56 | FC(F)(F)c1cccc(N2CCN(C(=S)Nc3nccc4ccccc34)CC2)c1 | inactive | inactive
57 | N#Cc1cc(NC(=O)Nc2nnc(-c3ccncc3)s2)ccc1Br | inactive | inactive
58 | O=C1CCCC2=C1C(c1ccncc1Cl)N=C(Nc1nc3ccccc3o1)N2 (stereo not given) | inactive | inactive
59 | FC(F)(F)c1ccccc1-c1nc(NCc2ccc(-c3ccc(Cl)cc3)cc2)c2ccccc2n1 | inactive | inactive
60 | Cc1ccc(C2N=C(Nc3nc4ccccc4o3)NC3=C2C(=O)CCC3)s1 (stereo not given) | inactive | inactive
61 | COc1cc(O)c(C(CC(=O)N2CCC(C)CC2)c2ccc(C)cc2)c(OC)c1 (stereo not given) | inactive | inactive
62 | CCn1c(-c2nonc2N)nc2c(C#CCO)ncc(OCCCN)c21 | inactive | inactive
63 | O=C(NC1CCCc2c1cnn2-c1ccc(F)cc1F)c1cccs1 (stereo not given) | inactive | inactive
64 | O=C(c1cc2sccc2n1Cc1ccccc1)N(CCc1ccc(O)c(O)c1)Cc1ccccc1 | inactive | inactive
65 | Cc1ccc(-c2ccc(=O)n(C(C)C)n2)cc1 | inactive | inactive
66 | Cc1cc(C)nc(NC(=S)N2CCN(c3ncc(C(F)(F)F)cc3Cl)CC2)c1 | inactive | inactive

Row | Structure (SMILES) | Potency [1] | Potency [2]
67 | Cc1ccc(NS(=O)(=O)c2cccc(F)c2)cc1C | inactive | inactive
68 | CC(=O)N1CCCc2cc(S(=O)(=O)Nc3ccc(C)c(C)c3)ccc21 | inactive | inactive
69 | O=C1CCCC2=C1C1(CCCC1)N=C(Nc1nc3cc(Br)ccc3o1)N2 | inactive | inactive
70 | NC(=O)C1CCN(c2nc(-c3ccccc3Cl)cs2)CC1 | inactive | inactive
71 | CCc1c(C)nc2cc(-c3ccc(OC)c(OC)c3)nn2c1N1CCCC1 | inactive | inactive
72 | N#Cc1cnc(N[S+](=O)([O-])c2ccc(Nc3nc(-c4ccccc4)cs3)cc2)s1 | inactive | inactive
73 | Cc1ccc(S(=O)(=O)Nc2cnccc2C(=O)Nc2nc3ccccc3s2)cc1 | inactive | inactive
74 | CC1=CCC(O)C2(C)CCC3C(C)C(=O)OC3C12 (stereo not given) | inactive | inactive
75 | COc1cc(C(=O)NC(=S)Nc2cccc(NC(=O)c3ccccc3)c2)cc(OC)c1OC | inactive | inactive
76 | O=S(=O)(NC1CCN(S(=O)(=O)c2c(F)cccc2F)C1)c1ccc2c(c1)OCCO2 (stereo not given) | inactive | inactive
77 | N#Cc1ccc(C(=O)NCC(=O)OC(C(=O)Nc2cc(C(F)(F)F)ccc2Cl)c2ccccc2)cc1 (stereo not given) | inactive | inactive
78 | CCC(C)C(=O)OC1C(C)C2(O)C(C=C(CO)CC3(O)C(=O)C(C)=CC32)C2C(C)(C)C12OC(=O)C(C)C (stereo not given) | inactive | inactive
79 | C[C@H](Oc1cc(-n2cnc3ccc(CN4CCN(C)CC4)cc32)sc1C(N)=O)c1ccccc1C(F)(F)F | inactive | inactive
80 | Fc1ccc(Nc2cc(-c3ccccc3)nc(-c3ccncc3)n2)cc1F | inactive | inactive
81 | COc1ccc(C2=Nn3c(nnc3-c3ccccc3F)SC2)cc1OC1CCOC1 (stereo not given) | inactive | inactive
82 | O=C(O)c1ccc2c(c1)C(=O)N([C@@H](C(=O)O)C(c1ccccc1)c1ccccc1)C2=O | inactive | inactive
83 | CC1=CC(=O)C2C(C)(C)CCC[C@]2(C)[C@H]1CC[C@H](C)CC(=O)O (stereo not given in full) | inactive | inactive
84 | O=C(Cc1ccccc1)Nc1ncnc2c1C(c1ccccc1)c1c(ccc3ccccc13)O2 (stereo not given) | inactive | inactive
85 | C[C@H](C/C=C/C(C)(C)O)[C@H]1CC[C@@]2(C)[C@@H]3[C@@H](O[C@@H]4O[C@H](CO)[C@@H](O)[C@H](O)[C@H]4O)C=C4C(CC[C@H](O)C4(C)C)[C@]3(C=O)CC[C@]12C (stereo not given in full) | inactive | inactive
